DT40 TDP1 no CPT: qHTS for Inhibitors of human tyrosyl-DNA phosphodiesterase 1 (TDP1): qHTS in cells in absence of CPT | 420,000 tested, 15% active | Potency, µM (top dose mostly 46.2 µM), usual class: inhibitors | DT40 Tdp1-/- hTDP1 cells, no CPT, ATP luminescence, 48 h; also: nearly all actives have a fitted effect of over 55% in size
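Stably hTDP1-transfected Tdp1-null chicken DT40 cells were treated with library compounds minus camptothecin and grown for at least 48 hr at 37 °C, after which cellular ATP was quantified by luminescence.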
IL1B secr inh: blocks inflammasome-driven IL-1 beta release; THP-1 LPS/ATP IL-1B secretion, AlphaLISA, 16 h; active compounds read low; activity change, % at 57.5 µM; 360,000 tested, 4.7% active; in the data active = activity change below about -50%; inconclusive = mostly about -30% to -49%
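Secreted IL-1B measured by AlphaLISA bead assay after 16 h compound exposure of THP-1 cells; compounds (final up to 57.5 uM) added 1 h before LPS (250 ng/mL) and ATP (1.25 mM) stimulation; lower signal means less secretion.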
CtBP-E1A inh: inhibitors of CtBP/E1A interaction; AlphaScreen GST-E1A/His-CtBP binding, 1536-well; active compounds read low; 340,000 tested, 0.49% active; activity change, % (test concentration not listed); in the data active = activity change below about -65%; inconclusive = mostly about -30% to -63%
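AlphaScreen with 125 nM GST-E1A and 125 nM His-CtBP (5X stocks) in Tris pH 8.0, 300 mM NaCl, BSA, Tween 20, TCEP. Compounds preincubated 2 h at 37 deg C, then glutathione donor/nickel acceptor beads added for 1 h at 37 deg C in dark.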
TDP1 inh: TDP1 (human) enzyme inhibition | Q9NUW8 | recombinant TDP1, AlphaScreen DNA substrate cleavage | Potency, µM (doses to about 130 µM), usual class: inhibitors | 350,000 tested, 0.28% active | AID 485290; also: nearly all actives have a fitted effect of over 40% in size
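AlphaScreen read-out: signal falls as enzyme removes the 3' tyrosine-FITC from a 5'-biotinylated DNA oligo (15 nM, 5 min, RT). Enzyme was E. coli-made recombinant Tdp1 at 1 nM, exposed to compound for 15 min beforehand; beads 10 ug/ml, 10 min.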
Six1-Eya2 inh: Six1/Eya2 interaction inhibition. activity change, % (concentration not given with the values). 360,000 tested, 0.56% active. AlphaScreen GST-Six1/His-Eya2 binding, biochemical; active compounds read low; in the data active = activity change below about -65%; inconclusive = mostly about -30% to -63%
Target sequence (O00167 whole entry, looked up): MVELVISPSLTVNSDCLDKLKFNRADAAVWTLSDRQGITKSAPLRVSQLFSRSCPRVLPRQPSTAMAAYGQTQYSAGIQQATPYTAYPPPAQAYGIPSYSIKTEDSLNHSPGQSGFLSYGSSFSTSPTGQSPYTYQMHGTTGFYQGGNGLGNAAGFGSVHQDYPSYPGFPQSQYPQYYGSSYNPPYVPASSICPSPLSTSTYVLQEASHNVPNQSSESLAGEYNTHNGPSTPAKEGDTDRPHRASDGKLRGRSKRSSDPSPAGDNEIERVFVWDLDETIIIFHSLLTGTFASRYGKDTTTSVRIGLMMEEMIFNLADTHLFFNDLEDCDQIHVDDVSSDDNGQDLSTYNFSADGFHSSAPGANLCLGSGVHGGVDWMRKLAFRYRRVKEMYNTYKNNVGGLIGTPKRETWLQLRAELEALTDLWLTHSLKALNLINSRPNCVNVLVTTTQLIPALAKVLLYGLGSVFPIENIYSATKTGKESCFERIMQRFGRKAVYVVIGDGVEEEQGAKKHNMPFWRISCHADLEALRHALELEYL
Target sequence (Q15475 whole entry, looked up): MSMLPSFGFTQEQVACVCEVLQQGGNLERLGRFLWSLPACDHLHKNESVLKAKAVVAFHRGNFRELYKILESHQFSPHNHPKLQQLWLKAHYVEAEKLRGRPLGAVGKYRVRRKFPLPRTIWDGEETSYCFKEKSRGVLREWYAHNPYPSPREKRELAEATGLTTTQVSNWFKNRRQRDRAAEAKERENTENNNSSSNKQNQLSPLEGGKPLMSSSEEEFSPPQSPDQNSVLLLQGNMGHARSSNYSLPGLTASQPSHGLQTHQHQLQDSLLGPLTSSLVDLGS
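GST-Six1 + His-Eya2 (5X stock: 250/500 nM); Tris pH 8.0, 300 mM NaCl, 0.05% BSA, 0.02% Tween 20; GSH donor/Ni acceptor beads; 1 h 37 °C dark; AlphaScreen readout.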
DT40 TDP1 CPT: DT40-hTDP1 cell growth loss with CPT; chicken DT40 Tdp1-/-;hTDP1 cells + 20 nM CPT, ATP luminescence, 48 h; Potency, µM (highest dose often 46.2 µM), usual class: inhibitors; 420,000 tested, 12% active; AID 686979; also: nearly all actives have a fitted effect of over 55% in size
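Chicken DT40 Tdp1-/- cells stably complemented with human TDP1 were seeded at 400 cells/well in medium containing 20 nM camptothecin, exposed to pin-transferred compounds, and grown at 37 °C for at least 48 hr. Viability was read as ATP luminescence.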
Each line names hits and unclear results; the compound was inactive in the other large screens. This is a sample that favours compounds with a hit; in the whole collection about 18% have one here. Unless noted, calls follow the shape of the dose curve; as a rule, active = well fitted curve in the direction sought with a large enough effect; inconclusive = small, poorly fitted or top-dose-only effect, or another doubt; inactive = no such curve, though single readings can be large; an effect the other way counts as inactive or inconclusive.

O=C(c1cccc(NS(=O)(=O)c2ccc(F)c(F)c2)c1)N1CCN(C(c2ccccc2)c2ccccc2)CC1	DT40 TDP1 no CPT inconclusive
CCn1c(COc2cc(C)cc(C)c2)nnc1SCC(=O)N1CCN(c2ccccc2)CC1	DT40 TDP1 no CPT inconclusive, DT40 TDP1 CPT inconclusive
c1ccc(-c2cccc(N3CC[C@@]4(CCCNC4)C3)c2)cc1	DT40 TDP1 no CPT 6.5µM, DT40 TDP1 CPT 8.2µM (no result: IL1B secr inh, CtBP-E1A inh, TDP1 inh, Six1-Eya2 inh)
COc1ccc(CNC(=O)CN(C)S(=O)(=O)c2ccc3nc(C)sc3c2)cc1	none (no result: IL1B secr inh, CtBP-E1A inh, Six1-Eya2 inh)
Cc1ccccc1Nc1ncnc2c1cnn2C	DT40 TDP1 no CPT inconclusive, DT40 TDP1 CPT inconclusive
COc1cc(CNC2CCCC2)cc(Cl)c1OCc1ccc(F)cc1	DT40 TDP1 no CPT 15µM, IL1B secr inh inconclusive, DT40 TDP1 CPT inconclusive
O=C1C(Cc2ccccc2)Nc2ncnc(N3CCc4ccccc4C3)c2N1Cc1ccc(Cl)cc1 (configuration not stated)	DT40 TDP1 no CPT inconclusive, IL1B secr inh -94, DT40 TDP1 CPT inconclusive
CC(/C=C1\N=C(SCc2ccccc2Cl)SC1=O)=C\c1ccccc1	DT40 TDP1 no CPT inconclusive, DT40 TDP1 CPT inconclusive
CCN1C(=O)C(CC(=O)Nc2cccc(C(C)=O)c2)S/C1=N\c1ccccn1 (configuration not stated)	DT40 TDP1 no CPT inconclusive, DT40 TDP1 CPT inconclusive
O=C(CSc1ccccc1C(=O)N1CCCCC1)NCC1CCCCC1	none
O=S(=O)(Cc1ccccc1Cl)NCCOc1ccccc1	none
Cc1ccc(C(=O)N/C(=C\c2cccs2)C(=O)NCCc2c[nH]c3ccccc23)cc1	DT40 TDP1 no CPT inconclusive, IL1B secr inh -62.8, DT40 TDP1 CPT inconclusive
CC(C)c1nnc(NC(=O)CCS(=O)(=O)c2ccccc2)s1	DT40 TDP1 no CPT inconclusive, IL1B secr inh -104.5, DT40 TDP1 CPT 16.4µM (no result: TDP1 inh)
c1cnc(Oc2ccc3oc4ccccc4c3c2)nc1	none
COc1cccc2oc3ccc(C#CC4(N)CCCCC4)cc3c(=O)c12	DT40 TDP1 no CPT 3.7µM, IL1B secr inh -97, DT40 TDP1 CPT 7.3µM (no result: TDP1 inh)
Cc1ccc2nc3[nH]c(=O)[nH]c(=O)c3c(N)c2c1	DT40 TDP1 no CPT 8.2µM, CtBP-E1A inh inconclusive, Six1-Eya2 inh inconclusive, DT40 TDP1 CPT inconclusive (no result: TDP1 inh)
O=c1[nH][nH]c2cc([N+](=O)[O-])ccc12	DT40 TDP1 no CPT 3.7µM, CtBP-E1A inh inconclusive, Six1-Eya2 inh inconclusive, DT40 TDP1 CPT 3.7µM (no result: TDP1 inh)
O=C(CN(Cc1ccccc1)S(=O)(=O)c1ccc2c(c1)OCCO2)N/N=C/c1cccc(Br)c1	DT40 TDP1 no CPT inconclusive, DT40 TDP1 CPT inconclusive
Cc1ccc(S(=O)(=O)N(CC(=O)NCCc2ccc(Cl)cc2)c2ccccc2C)cc1	DT40 TDP1 no CPT 13µM, DT40 TDP1 CPT 18µM (no result: IL1B secr inh, CtBP-E1A inh, Six1-Eya2 inh)
CCn1c2ccccc2c2cc(/C=N/O)ccc21	DT40 TDP1 no CPT inconclusive, DT40 TDP1 CPT inconclusive (no result: CtBP-E1A inh)
C=CCNC(=O)/C(C#N)=C/c1ccc(OS(=O)(=O)c2ccc(C)cc2)c(OC)c1	DT40 TDP1 no CPT inconclusive, IL1B secr inh -79, DT40 TDP1 CPT inconclusive
CCOc1ccc(/C=C2\SC(=O)N(CCNC(=O)C3COc4ccccc4O3)C2=O)cc1OC (configuration not stated)	DT40 TDP1 no CPT 9.2µM, IL1B secr inh -53, DT40 TDP1 CPT 12µM
C=CCn1c(SCC(=O)Nc2ccc(Cl)cn2)nnc1C1CC1	none
N#Cc1ccsc1NC(=O)CCc1ccccc1	DT40 TDP1 no CPT 21µM, DT40 TDP1 CPT inconclusive
CC(C)(C)c1ccc(C2CC2C(=O)N/N=C\c2ccc[nH]2)cc1 (configuration not stated)	DT40 TDP1 no CPT inconclusive, IL1B secr inh -60.7, DT40 TDP1 CPT inconclusive
O=C(c1cc(-c2ccco2)on1)N1CCCc2ccccc21	none
C/C(=N\NC(=O)c1cccc(C)c1)c1ccc(N2CCOCC2)cc1	DT40 TDP1 CPT inconclusive
CC(C)CCNC(=O)NC(=O)CSc1ccc(S(=O)(=O)N2CCOCC2)cn1	DT40 TDP1 CPT inconclusive
CNc1nc(NCc2ccc(C)cc2C)c2sccc2n1	DT40 TDP1 no CPT 6.51µM, DT40 TDP1 CPT 18.4µM (no result: TDP1 inh)
Cc1ccccc1C(=O)Nc1ccccc1-n1cccc1	none
COc1ccc(CCNC(=O)c2ccc3c(c2)N(Cc2ccc(F)cc2)C(=O)c2ccccc2S3(=O)=O)cc1OC	DT40 TDP1 no CPT 11.6µM, DT40 TDP1 CPT inconclusive (no result: IL1B secr inh, CtBP-E1A inh, Six1-Eya2 inh)
N#Cc1ccc(NC(=O)c2sc3cc(C(F)(F)F)cnc3c2-c2cccs2)cc1	DT40 TDP1 no CPT inconclusive
CCCCCOC(=O)c1[nH]c2c(c1C)C(=O)C(C(=O)OC)C(C)C2 (configuration not stated)	DT40 TDP1 no CPT 18µM, IL1B secr inh inconclusive, DT40 TDP1 CPT 9.2µM
CC(C)Oc1ccccc1OCCN(C)C	none
CCn1cc(C(=O)NCCc2ccccc2)c(=O)c2cc(F)c(N3CCN(C)CC3)cc21	DT40 TDP1 no CPT inconclusive, DT40 TDP1 CPT inconclusive
Cn1c(-c2ccc3ccccc3n2)[n+](C)c2ccccc21	DT40 TDP1 no CPT 3.7µM, DT40 TDP1 CPT 3.3µM
Cc1cc(N2CCN(C(=O)c3ccco3)CC2)n2nc(-c3cccc(Cl)c3)cc2n1	DT40 TDP1 no CPT inconclusive, IL1B secr inh -66, DT40 TDP1 CPT 23µM
CCc1ccccc1NC(=O)Cn1c(=O)n(C(C)C)c(=O)c2oc3ccccc3c21	DT40 TDP1 no CPT inconclusive (no result: IL1B secr inh, CtBP-E1A inh, Six1-Eya2 inh)
Cc1ccc(N2CCN(Cc3nnc(-c4ccc5c(c4)OCO5)o3)CC2)c(C)c1	DT40 TDP1 no CPT 23µM, DT40 TDP1 CPT inconclusive (no result: IL1B secr inh, CtBP-E1A inh, Six1-Eya2 inh)
CCCOc1c(OC)cccc1C1CC(=O)Nc2cc3c(cc21)OCO3 (configuration not stated)	DT40 TDP1 no CPT 21µM, DT40 TDP1 CPT inconclusive
Cc1ccc(-n2c(C)nc3c(cnn3-c3ccccc3C)c2=O)cc1F	DT40 TDP1 no CPT inconclusive, DT40 TDP1 CPT inconclusive (no result: IL1B secr inh, CtBP-E1A inh, Six1-Eya2 inh)
O=C(Oc1ccccc1)N1CCC2(CCCN(c3ccccc3)C2)CC1	none (no result: IL1B secr inh, CtBP-E1A inh, TDP1 inh, Six1-Eya2 inh)
CC#CCN1c2ccccc2[C@]23C[C@@H](C(=O)OC)N(C(=O)CC(C)C)C2=NC(C(=O)OC)=C(C(=O)OC)[C@H]13	none (no result: DT40 TDP1 no CPT, IL1B secr inh, CtBP-E1A inh, Six1-Eya2 inh, DT40 TDP1 CPT)
CN(C)CCn1cnc2c1c(=O)[nH]c(=O)n2Cc1ccccc1	none (no result: TDP1 inh)
COc1ccc(C2CC(=O)Nc3cc(OC)c(OC)cc32)cc1Br (configuration not stated)	none
CC(NC(=O)C1CCCC1)c1ccc(Br)cc1 (configuration not stated)	none (no result: CtBP-E1A inh, TDP1 inh)
